# ALOX15 inhib = inhibitors of human 15-lipoxygenase (ALOX15) | AID 887 | Potency, µM (titrated, usually from 57.1 µM), for inactives: at the top dose activity change, negative = inhibition, usual class: inhibitors | actives 1.4% (n = 74,000) | P16050 | purified 15hLO-1, xylenol orange hydroperoxide absorbance; note: % is set by controls: 0 for no effect and ±100 for the full control effect; nearly all actives have a fitted effect of over 55% in size
#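 Inhibition is scored from a chromogenic endpoint. After 15 min enzyme-compound contact, arachidonic acid (50 uM final) reacts 6 min with 40 nM 15hLO-1 at room temperature, then Fe-XO reagent is added for 30 min and absorbance ratio recorded.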
# USP2a inhib = blocks human ubiquitin-specific protease USP2a; O75604; USP2a enzymatic assay, qHTS inhibition; Potency, µM (doses to about 38.3 µM), for inactives: at the top dose activity change, negative = inhibition, most hits filed as inhibitors; actives 0.1% (n = 60,000); note: nearly all actives have a fitted effect of over 60% in size
#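 USP2 core (20 nM final) was preincubated with compound for 30 min at RT in 20 mM Tris-HCl pH 8.0, 2 mM CaCl2, 2 mM beta-mercaptoethanol; Ub-PLA2 (20 nM) plus NBD C6-HPC (20 uM) then added, fluorescence read after 2.5 h.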
# Casp7 inh = allosteric or competitive inhibitors of human caspase-7 | recombinant caspase-7, Ac-DEVD-AFC fluorescence rate | Potency, µM (doses to about 57.5 µM), for the others: top-dose activity change, negative = inhibition, actives largely listed as inhibitors | actives 0.02% (n = 75,000) | AID 889; active = well fitted inhibition curve with a large enough effect in the main read-out, with a control signal flat, not every such curve was filed as active; inconclusive = small, poorly fitted or top-dose-only effect, or a change in a side signal; note: % of control where 0% means no effect
# Target sequence (P55210 24-198 limits assumed): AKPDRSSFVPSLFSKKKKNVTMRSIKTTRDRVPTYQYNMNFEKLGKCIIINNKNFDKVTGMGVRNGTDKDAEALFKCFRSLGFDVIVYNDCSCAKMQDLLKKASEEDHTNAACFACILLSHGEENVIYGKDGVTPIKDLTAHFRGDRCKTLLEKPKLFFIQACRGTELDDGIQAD
# Target sequence (P55210 207-303 limits assumed): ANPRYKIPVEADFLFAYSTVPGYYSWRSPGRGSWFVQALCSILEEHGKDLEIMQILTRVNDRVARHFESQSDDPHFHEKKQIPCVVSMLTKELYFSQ
# 15-hLO-2 inh = 15-hLO-2 (ALOX15B) enzyme inhibition; O15296; purified 15hLO-2, xylenol orange hydroperoxide absorbance; Potency, µM (titrated, usually from 57.1 µM), inactives show at the top dose activity change, negative = inhibition, hits mostly inhibitors; actives 0.56% (n = 110,000); note: % is set by controls: 0 for no effect and ±100 for the full control effect; nearly all actives have a fitted effect of over 60% in size
#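 Purified human 15hLO-2 (50 nM final) preincubated with compounds 15 min at room temperature in 25 mM Hepes pH 7.5, 0.01% Triton X-100, then 45 uM arachidonic acid added for 90 min; hydroperoxide detected via ferrous/xylenol orange, 573/405 nm absorbance ratio.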
# Caspase-1 inhib = caspase-1 (human) inhibition, allosteric or competitive. Caspase-1 enzyme, Ac-WEHD-AFC fluorogenic rate. Potency, µM (titrated, usually from 57.5 µM), for the others: at the top dose activity change, negative = inhibition, usual class: inhibitors. P29466. AID 900. actives 0.03% (n = 75,000);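 note: plate controls were vehicle for no effect and no substrate for full effect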
# The depositor's hits bear a star; ? = inconclusive; . = no result given; ! = not active in a repeat; [ ] = remark or other dose. The sample as a whole holds a higher share of hits than the screen did. Unless noted, calls come from the whole dose curve; as a rule, active = well fitted curve in the direction sought with a large enough effect; inconclusive = small, poorly fitted or top-dose-only effect, or another doubt; inactive = no such curve, though single readings can be large; an effect the other way counts as inactive or inconclusive. Potency is the fitted concentration of half-maximal effect.
SMILES,ALOX15 inhib,USP2a inhib,Casp7 inh,15-hLO-2 inh,Caspase-1 inhib
COc1cccc(C(=O)NC(=S)Nc2ccc(N3CCCC3)cc2)c1,.,.,.,12.6µM*,.
O=c1onc2cnc3ccccc3n12,17.3%[25.6 µM],-1.6%,-1.0%,11.5%,-1.1%
COc1ccc(N2C(=O)C3CCCN3C2c2ccc(Cl)cc2)cc1 (stereo not drawn),3.3%,.,0.0%,-2.3%,-14.0%
CCOC(=O)c1c(NC(=O)CSc2n[nH]c(N)n2)sc(CC)c1C,-10.2%,2.0%,0.1%,17.7%,3.0%
N#Cc1nc(-c2ccc(F)cc2)oc1NCc1cccc2c1OCO2,12.6µM*,.,-2.8%,.,-3.5%
O=C(c1ccc2c(c1)OCO2)[C@@H]1[C@@H]2C(=O)N(C3CCCCC3)C(=O)[C@@H]2C2c3ccccc3C=CN21 (stereo partly drawn),15.8µM*,31.0%,-21.8%,24.0%,?
CS(=O)(=O)Nc1cccc(-c2ccc3ncnc(NCc4cccnc4)c3c2)c1,-2.4%,35.3%,-2.1%,0.6%,-0.6%
COc1ccc2oc(-c3ccccc3)c(OC)c(=O)c2c1,14.8%[25.6 µM],.,0.2%,-4.4%,-4.7%
CC1CCCCN1Cc1nc2c(c(=O)n(C)c(=O)n2C)n1Cc1c(F)cccc1Cl (stereo not drawn),25.1µM*,.,?,.,.
N#CC1=C(N)SC(N)=C(C#N)C1c1cccc(Oc2ccccc2)c1,5.01µM*,22.3%,-5.9%,?,-4.5%
c1c2c(cc3sc(N4CCOCC4)nc13)OCO2,?,-11.4%,-1.8%,-1.8%,-2.2%
COc1cc(C(=O)Nc2nnc(-c3sccc3C)s2)cc(OC)c1OC,20µM*,13.9%,-21.3%,-3.3%,?
OC[C@@H]1O[C@@H](O)[C@H](N=Cc2ccc3c(c2)OCO3)[C@@H](O)[C@@H]1O,10.2%[11.4 µM],.,-0.7%[11.5 µM],-3.0%[11.4 µM],-2.7%[11.5 µM]
CC#CC(C)C(OCOC)C(CC(C)Cc1cc(Br)cc(OCc2ccccc2)c1OC)OC (stereo not drawn),4.3%[11.4 µM],.,1.4%[11.5 µM],.,-0.2%[11.5 µM]
CCN(c1cccc(C)c1)S(=O)(=O)c1ccc(O)c(C(=O)O)c1,?,.,-2.4%,.,-2.2%
Cc1[nH]n(-c2ccccc2)c(=S)c1C=Nc1cccc([N+](=O)[O-])c1,.,.,.,10µM*,.
Cc1cc2c(ccc3[nH]onc32)n1,20µM*,15.9%,?,-11.0%,?
CCOC(=O)Cc1csc(-n2sc3ccccc3c2=O)n1,0.199µM*,1.8%,0.3%,1.26µM*,-4.3%
Cc1cc(CCC(=O)O)c(C)cc1CCC(=O)O,.,.,.,-1.1%,.
O=C(COC(=O)c1cccc(Oc2ccccc2)c1)NCc1ccco1,.,.,.,4.8%,.
COc1cc([C@H]2Oc3cc([C@H]4Oc5cc(O)cc(O)c5C(=O)[C@@H]4O)ccc3O[C@@H]2CO)ccc1O,?,.,1.0%,-20.8%,-2.1%
CCC1(C)N=C(c2ccc3c(c2)OCO3)CC(c2ccccc2O)N1 (stereo not drawn),.,.,.,-1.2%,.
COc1cc(O)ccc1C(C)=O,0.7%,2.7%,1.2%,-11.9%,-1.1%
C[C@@H](NC(=O)/C(C#N)=C/c1ccc(O)c(O)c1)c1ccccc1,?,-13.8%,-1.5%,?,-1.3%
Cn1c(-c2ccc3c(c2)OCO3)cnc1NCc1cccc(Cl)c1,20µM*,5.0%,-2.8%,9.8%,0.5%
SMILES,ALOX15 inhib,USP2a inhib,Casp7 inh,15-hLO-2 inh,Caspase-1 inhib
COc1ccc(N2CSC3=C(C#N)C(c4cccc(OC)c4OC)CC(=O)N3C2)cc1 (stereo not drawn),?,.,-11.0%,12.6µM*,-5.9%
CC1(C)O[C@H]2[C@@H](c3[nH]nc4c(=O)[nH]c(=O)[nH]c34)OC[C@H]2O1,1.7%[11.4 µM],.,1.6%[11.5 µM],2.1%[11.4 µM],0.0%[11.5 µM]
O=C1N/C(=N/Nc2ccccc2)S/C1=C\c1ccccc1,.,.,.,3.16µM*,.
Cc1ccc(NC2c3ncccc3C(=O)N2c2ccccc2C)cc1C (stereo not drawn),25.1µM*,-13.2%,-6.2%,?,-4.0%
CC1CCC2C(=O)N3C(CCC(C)C3c3ccc(-c4ccco4)cc3)C(=O)N2C1c1ccc(-c2ccco2)cc1 (stereo not drawn),2.51µM*,.,-17.6%[11.5 µM],.,0.2%[11.5 µM]
CCOc1cc(C2CC(=O)N3CN(C4CCCCC4)CSC3=C2C#N)ccc1O (stereo not drawn),?,.,-4.1%,?,-1.5%
Cc1c(N/C=C/C(=O)c2cccs2)c(=O)n(-c2ccccc2)n1C,25.1µM*,31.1%,-1.4%,-19.7%,-2.6%
Cc1cc(C(=O)O)c2ccccc2n1,.,.,.,2.3%,.

# Screening results as filed in PubChem BioAssay.
